Inconclusive results are not listed. A call without a number means that no potency is given here. Active and inactive are the calls of the source. Calls follow the shape of the dose curve; as a rule, active = well fitted cell-killing curve with a large enough effect; inconclusive = small, poorly fitted or top-dose-only effect, or effect the other way; inactive = flat fitted curve, though single readings scatter.
Potency is read from the fitted curve at half-maximal effect.

The test system of the first experiment is SKOV3. Nature of the experiment: Primary qHTS to identify gynecologic anti-cancer compounds using libraries of approved drugs and bioactive compounds (AID 1345084). Also: nearly all actives have a fitted effect of over 55% in size. Particulars: Gynecologic cancer cell panel viability, ATPlite luminescence, 48 h; series mostly up to 57.5 µM. A digest of the protocol: (§1)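 48 h compound exposure at 37 C, 5% CO2; five-point qHTS. ATPlite luminescence readout of cell ATP.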
A general note: qHTS replaces the single test concentration by a dilution series.
As for `CCC(CC)(NC(=O)C(C)C)C(=O)N[C@@H](CCCN=C(N)N)C(=O)NC1(C(=O)NC(c2ccc(F)cc2)c2ccc(F)cc2)CCCC1`, the Potency result was “inactive”. Turning to `O=C(NCCN1CCC(n2c(=O)[nH]c3ccccc32)CC1)c1ccc2ccccc2c1`, the Potency result is “inactive”. In the case of `O=C(NC[C@H](O)CN1CCc2ccccc2C1)c1ccnc(NC2CCC2)c1`, the Potency entry was “inactive”. The same measure, in the same setting: as for `COc1ccc(CNCc2cccc3ccccc23)cc1`, the entry is “inactive”.

As for `O=C1Cc2c([nH]c3ccc(Br)cc23)-c2ncccc2N1`, the Potency result is “inactive”. On the same count and under the same terms, as for `C/C=C(\C)C(=O)O[C@@H]1[C@@H](C)[C@]2(O)[C@@H]3C=C(C)C(=O)[C@H]3CC(CO)=C[C@H]2C2C(C)(C)[C@@]21OC(=O)C(C)CC` (stereo not given in full), the entry is “inactive”; as for `Nc1nc2c(ncn2C2OC3COP(=O)(O)OC3C2O)c(=O)[nH]1` (stereo not given), “inactive”. As for `Nc1nc2c(c(N3CC[C@@H](N)C3)n1)CCCc1ccccc1-2`, the Potency is 28.2 µM (active). For `CC(O)C(C)n1ncn(-c2ccc(N3CCN(c4ccc(OCC5COC(Cn6cncn6)(c6ccc(Cl)cc6Cl)O5)cc4)CC3)cc2)c1=O` (stereo not given), the Potency entry was “inactive”. With `CC(C)=CCC/C(C)=C/COCC1OC(n2ccc(=O)[nH]c2=O)C(O)C1O` (stereo not given), the Potency result was “inactive”. In the case of `CCC(CC)C(=O)OC12C(OC(=O)C(C)C)C(C)C3(O)C(C=C(CO)CC4(O)C(=O)C(C)=CC43)C1C2(C)C` (stereo not given), the Potency result is “inactive”. Consider `CCC(C)(OC(C)=O)C(=O)O[C@H]1[C@H](OC(C)=O)[C@]2(CO)[C@H](O)[C@H](O)[C@]3(C)C(=CCC4[C@@]5(C)CC[C@H](O[C@@H]6O[C@H](C(=O)O)[C@@H](O)[C@H](O[C@@H]7OC[C@H](O)[C@H](O[C@@H]8OC[C@H](O)[C@H](O)[C@H]8O)[C@H]7O)[C@H]6O[C@@H]6O[C@H](CO)[C@@H](O)[C@H](O)[C@H]6O)C(C)(C)C5CC[C@]43C)[C@@H]2CC1(C)C` (stereo not given in full), for which the activity change, negative = cytotoxicity was -31.7% [at 6.55 µM] (inactive).

Consider `CCC/C=C/C(=O)O[C@H]1CC(C)(C)CC2[C@@]13[C@H](O)C[C@]1(C)[C@@]2(CCC2[C@@]4(C)CC[C@H](O[C@@H]5O[C@H](C(=O)O)[C@@H](O)[C@H](O[C@@H]6O[C@H](CO)[C@H](O)[C@H](O)[C@H]6O[C@@H]6O[C@@H](C)[C@H](O)[C@@H](O)[C@H]6O[C@@H]6OC[C@](O)(CO)[C@H]6O)[C@H]5O[C@@H]5O[C@H](CO)[C@H](O)[C@H](O)[C@H]5O)C(C)(C)C4CC[C@]21C)O[C@H]3O` (stereo not given in full), for which the activity change, negative = cytotoxicity is -3.55% [at 6.55 µM] (inactive).

With `O=S(=O)(N[C@H]1CCCC[C@@H]1N1CCOCC1)c1ccc(Cl)cc1`, the Potency entry was “inactive”. Turning to `C[C@@H]1O[C@@H](O[C@H]2[C@H](O[C@H]3CC[C@@]4(C)C(CC[C@]5(C)C4C=C[C@]46OC[C@@]7(CCC(C)(C)C[C@H]74)[C@@H](O[C@@H]4O[C@@H](C)[C@H](O)[C@@H](O)[C@H]4O)C[C@]65C)[C@]3(C)CO)O[C@H](CO)[C@@H](O)[C@@H]2O[C@@H]2O[C@H](CO)[C@@H](O)[C@H](O)[C@H]2O)[C@H](O)[C@H](O)[C@H]1O` (stereo not given in full), the activity change, negative = cytotoxicity was -8.52% [at 11.6 µM] (inactive). `Fc1ccc(-c2nc(-c3ccccc3F)[nH]c2-c2ccncc2)cc1`: the Potency result is “inactive”. On the same count and under the same terms, as for `CC(=O)OC1CC(O)(C(C)C)C2C(OC(=O)c3ccc(O)cc3)C=C(C)C(=O)CC12C` (stereo not given), the entry is “inactive”.

A further experiment relates to Tov-21-G. The experiment is described as above. Particulars: Gynecologic cancer cell panel viability, ATPlite luminescence, 48 h; series mostly up to 57.5 µM. An outline of the steps: as §1
(In ATP-based viability assays light output follows the ATP content of the culture.)
For the molecule `COc1cc(N2CCC(N)CC2)ccc1Nc1ncc(Cl)c(-c2c[nH]c3ccccc23)n1`, the Potency was 8.91 µM (active). `N#Cc1ccc(Nc2nc(-c3ccc(O)cc3O)cs2)cc1C(F)(F)F`: the Potency was 5.01 µM (active). Turning to `COc1cc2ncnc(Nc3ccc(F)c(Cl)c3)c2cc1O`, the Potency result is “inactive”. For the molecule `COC1CC(O[C@H]2CC[C@]3(C)C4CC[C@]5(C)C(C6=CC(=O)OC6)=CCC56OC46CC[C@@H]3C2)OC(C)C1O[C@@H]1O[C@H](CO[C@@H]2O[C@H](CO)[C@@H](O)[C@H](O)[C@H]2O)[C@@H](O)[C@H](O)[C@H]1O` (stereo not given in full), the Potency was 2.24 µM (active). For the molecule `C#CCOc1ccc2c(c1)c(-c1ccc(C(C)C)cc1)nc(=O)n2C(C)C`, the Potency result is “inactive”. On to `Cc1cn(CCN2CCN(c3ccccc3-c3cc(C#N)cc(C(=O)NCCCN4CCCC4)c3)CC2)c2ccccc12`, for which the Potency entry is “inactive”. Regarding `CCCc1cc2c(N3CCN(C4=NCC(C)(C)S4)CC3)ncnc2s1`, the Potency entry was “inactive”. As for `CCNC1(C(N)=O)CN(c2nc(C)nc3c(-c4ccc(Cl)cc4)c(-c4ccccc4Cl)nn23)C1`, the Potency entry was “inactive”. Still for that read-out and setting: to `CCC(C)CNCC(=O)N1CCc2sccc2C1COc1cccc(C)c1` (stereo not given) belongs “inactive”.

With `Cn1nc(-c2ccc(C(F)(F)F)cc2)nc2c(=O)n(C)c(=O)nc1-2`, the Potency is 12.6 µM (active). Consider `Cn1ncc(Cl)c1-c1cc(C(=O)N[C@H](CN)Cc2ccc(F)c(F)c2)sc1Cl`, for which the Potency was 0.891 µM (active). For the molecule `O=C1COC2(CCN(S(=O)(=O)c3ccc(-c4ccc5cccnc5c4)cc3)CC2)CN1C1CC1`, the Potency entry was “inactive”. In the case of `O=C(NCCN1CCOCC1)c1cc2c(Oc3ccc(NC(=O)C4(C(=O)Nc5ccc(F)cc5)CC4)cc3)ccnc2[nH]1`, the Potency result is “inactive”.

On to `C#CC(=O)N(c1ccc(OC)cc1OC)C(C(=O)NCC(=O)OCC)c1cccs1` (stereo not given), for which the Potency is 0.398 µM (active). For the molecule `C/C=C(\C)C(=O)OC1C(C)C2(O)C(C=C(CO)CC3(O)C(=O)C(C)=CC32)C2C(C)(C)C12OC(C)=O` (stereo not given), the Potency result is “inactive”. Consider `CC1=C(c2ccc(NC(=O)c3c(F)cccc3F)cc2)CN(c2nccs2)CC1`, for which the Potency entry is “inactive”. Consider `O=S(=O)(Nc1ccccc1N1CCCCC1)c1ccc(Cl)s1`, for which the Potency entry was “inactive”.

For the molecule `Cc1cccc(-c2[nH]ncc2-c2ccnc3ccccc23)n1`, the Potency entry was “inactive”. Consider `COc1ccc([C@H]2OC[C@H]3O[C@@H](O[C@H]4[C@@H]2NC[C@@H]4O)[C@H](O)[C@H]3O)cc1`, for which the Potency was 2.82 µM (active). As for `C[C@@H]1O[C@@H](O[C@H]2[C@@H](OC(=O)[C@]34CCC(C)(C)CC3C3=CCC5[C@@]6(C)C[C@H](O)[C@H](O[C@@H]7O[C@H](CO)[C@@H](O)[C@H](O)[C@H]7O[C@@H]7OC[C@@H](O)[C@H](O)[C@H]7O)[C@@](C)(C(=O)O)C6CC[C@@]5(C)[C@]3(C)CC4)OC[C@H](O)[C@@H]2O)[C@H](O)[C@H](O)[C@H]1O[C@@H]1OC[C@@H](O)[C@H](O)[C@H]1O` (stereo not given in full), the activity change, negative = cytotoxicity is 0.0725% [at 6.55 µM] (inactive). `C/C1=C/CCC2=CC(OC2=O)C(C)(C)/C=C/C1=O` (stereo not given): the Potency was 8.91 µM (active). `CCC(CC)(NC(=O)C(C)C)C(=O)N[C@@H](CCCN=C(N)N)C(=O)NC1(C(=O)NC(c2ccc(F)cc2)c2ccc(F)cc2)CCCC1`: the Potency entry was “inactive”. With `O=C(NCCN1CCC(n2c(=O)[nH]c3ccccc32)CC1)c1ccc2ccccc2c1`, the Potency entry is “inactive”. `O=C(NC[C@H](O)CN1CCc2ccccc2C1)c1ccnc(NC2CCC2)c1`: the Potency result is “inactive”. On the same count and under the same terms, as for `COc1ccc(CNCc2cccc3ccccc23)cc1`, the entry is “inactive”; as for `O=C1Cc2c([nH]c3ccc(Br)cc23)-c2ncccc2N1`, “inactive”. On the same count and under the same terms, to `C/C=C(\C)C(=O)O[C@@H]1[C@@H](C)[C@]2(O)[C@@H]3C=C(C)C(=O)[C@H]3CC(CO)=C[C@H]2C2C(C)(C)[C@@]21OC(=O)C(C)CC` (stereo not given in full) belongs “inactive”; to `Nc1nc2c(ncn2C2OC3COP(=O)(O)OC3C2O)c(=O)[nH]1` (stereo not given), “inactive”; to `Nc1nc2c(c(N3CC[C@@H](N)C3)n1)CCCc1ccccc1-2`, “inactive”. With `CC(O)C(C)n1ncn(-c2ccc(N3CCN(c4ccc(OCC5COC(Cn6cncn6)(c6ccc(Cl)cc6Cl)O5)cc4)CC3)cc2)c1=O` (stereo not given), the Potency entry was “inactive”. The same measure, in the same setting: as for `CC(C)=CCC/C(C)=C/COCC1OC(n2ccc(=O)[nH]c2=O)C(O)C1O` (stereo not given), the entry is “inactive”; as for `CCC(CC)C(=O)OC12C(OC(=O)C(C)C)C(C)C3(O)C(C=C(CO)CC4(O)C(=O)C(C)=CC43)C1C2(C)C` (stereo not given), “inactive”. `CCC(C)(OC(C)=O)C(=O)O[C@H]1[C@H](OC(C)=O)[C@]2(CO)[C@H](O)[C@H](O)[C@]3(C)C(=CCC4[C@@]5(C)CC[C@H](O[C@@H]6O[C@H](C(=O)O)[C@@H](O)[C@H](O[C@@H]7OC[C@H](O)[C@H](O[C@@H]8OC[C@H](O)[C@H](O)[C@H]8O)[C@H]7O)[C@H]6O[C@@H]6O[C@H](CO)[C@@H](O)[C@H](O)[C@H]6O)C(C)(C)C5CC[C@]43C)[C@@H]2CC1(C)C` (stereo not given in full): the activity change, negative = cytotoxicity is -3.66% [at 6.55 µM] (inactive). In the case of `CCC/C=C/C(=O)O[C@H]1CC(C)(C)CC2[C@@]13[C@H](O)C[C@]1(C)[C@@]2(CCC2[C@@]4(C)CC[C@H](O[C@@H]5O[C@H](C(=O)O)[C@@H](O)[C@H](O[C@@H]6O[C@H](CO)[C@H](O)[C@H](O)[C@H]6O[C@@H]6O[C@@H](C)[C@H](O)[C@@H](O)[C@H]6O[C@@H]6OC[C@](O)(CO)[C@H]6O)[C@H]5O[C@@H]5O[C@H](CO)[C@H](O)[C@H](O)[C@H]5O)C(C)(C)C4CC[C@]21C)O[C@H]3O` (stereo not given in full), the activity change, negative = cytotoxicity is -24.3% [at 6.55 µM] (inactive). Regarding `O=S(=O)(N[C@H]1CCCC[C@@H]1N1CCOCC1)c1ccc(Cl)cc1`, the Potency result was “inactive”. With `C[C@@H]1O[C@@H](O[C@H]2[C@H](O[C@H]3CC[C@@]4(C)C(CC[C@]5(C)C4C=C[C@]46OC[C@@]7(CCC(C)(C)C[C@H]74)[C@@H](O[C@@H]4O[C@@H](C)[C@H](O)[C@@H](O)[C@H]4O)C[C@]65C)[C@]3(C)CO)O[C@H](CO)[C@@H](O)[C@@H]2O[C@@H]2O[C@H](CO)[C@@H](O)[C@H](O)[C@H]2O)[C@H](O)[C@H](O)[C@H]1O` (stereo not given in full), the activity change, negative = cytotoxicity was -2.59% [at 11.6 µM] (inactive).

Regarding `Fc1ccc(-c2nc(-c3ccccc3F)[nH]c2-c2ccncc2)cc1`, the Potency entry is “inactive”. On the same count and under the same terms, to `CC(=O)OC1CC(O)(C(C)C)C2C(OC(=O)c3ccc(O)cc3)C=C(C)C(=O)CC12C` (stereo not given) belongs “inactive”.

For the origin of these results see PubChem BioAssay (NCATS).
